Assay results from PubChem BioAssay AID1159580 (chemical genetic matrix, 2015).
Screen size: about 5,500 compounds; about 2,000 (36%) were called active. Roughly 18% stayed inconclusive and do not appear here. Cut-off read from the data, not from the text of the source: active = normalized growth mostly below about 0.91 (no sharp cut-off); inconclusive = no clear call, values can overlap the other calls; inactive = mostly above about 0.92. Some of the results follow.

Assay: chemical genetic growth profiling, strain panel (AID 1159580);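 note: tested at 20 µM; growth read once vehicle control cultures reached saturation at 30 °C; 1 = growth at the plate median or of vehicle wells; lower values mean less growth of the strain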
Conditions: growth OD

Measured: normalized growth

COc1cc(O)c(C(=O)O)c(O)c1
inactive: S. cerevisiae deletion strains, locus YJR075W, strain HOC1, stronger effect = lower value 1 | S. cerevisiae deletion strains, locus YKL009W, strain mrt4, stronger effect = lower value 1.01 | S. cerevisiae deletion strains, locus YKL068W, stronger effect = lower value 0.954 | S. cerevisiae deletion strains, locus YKL085W, strain MDH1 (second series), stronger effect = lower value 0.961 | S. cerevisiae deletion strains, locus YKL085W, strain MDH1, stronger effect = lower value 0.961 | S. cerevisiae deletion strains, locus YKL160W, strain elf1, stronger effect = lower value 1 | S. cerevisiae deletion strains, locus YKL190W, strain CNB1, stronger effect = lower value 1.01 | S. cerevisiae deletion strains, locus YKR001C, strain vps1, stronger effect = lower value 1.02 | S. cerevisiae deletion strains, locus YKR026C, strain gcn3, stronger effect = lower value 0.986 | S. cerevisiae deletion strains, locus YKR091W, strain srl3, stronger effect = lower value 0.991 | S. cerevisiae deletion strains, locus YLL001W, strain dnm1, stronger effect = lower value 0.981 | S. cerevisiae deletion strains, locus YLL026W, stronger effect = lower value 1 | S. cerevisiae deletion strains, locus YLL041C, strain sdh2, stronger effect = lower value 0.986 | S. cerevisiae deletion strains, locus YLR027C, strain aat2, stronger effect = lower value 0.983 | S. cerevisiae deletion strains, locus YLR039C, strain RIC1, stronger effect = lower value 1.06 | S. cerevisiae deletion strains, locus YLR058C, strain SHM2, stronger effect = lower value 1 | S. cerevisiae deletion strains, locus YLR102C, strain apc9, stronger effect = lower value 0.997 | S. cerevisiae deletion strains, locus YLR221C, strain rsa3, stronger effect = lower value 1 | S. cerevisiae deletion strains, locus YLR258W, strain gsy2, stronger effect = lower value 0.998 | S. cerevisiae deletion strains, locus YLR262C, strain YPT6 (second series), stronger effect = lower value 1.02 | S. cerevisiae deletion strains, locus YLR262C, strain YPT6, stronger effect = lower value 1.02 | S. cerevisiae deletion strains, locus YLR268W, strain sec22, stronger effect = lower value 0.995 | S. cerevisiae deletion strains, locus YLR320W, strain mms22, stronger effect = lower value 1.01 | S. cerevisiae deletion strains, locus YLR330W, strain CHS5, stronger effect = lower value 0.991 | S. cerevisiae deletion strains, locus YLR342W, strain FKS1 (second series), stronger effect = lower value 1.06 | S. cerevisiae deletion strains, locus YLR342W, strain FKS1, stronger effect = lower value 0.99 | S. cerevisiae deletion strains, locus YLR357W, strain rsc2, stronger effect = lower value 1.01 | S. cerevisiae deletion strains, locus YLR370C, strain arc18, stronger effect = lower value 0.99 | S. cerevisiae deletion strains, locus YLR371W, strain rom2, stronger effect = lower value 0.999 | S. cerevisiae deletion strains, locus YLR384C, strain iki3, stronger effect = lower value 0.985 | S. cerevisiae deletion strains, locus YLR418C, strain cdc73, stronger effect = lower value 1.01 | S. cerevisiae deletion strains, locus YML016C, strain PPZ1, stronger effect = lower value 0.999 | S. cerevisiae deletion strains, locus YML032C, strain rad52, stronger effect = lower value 1.04 | S. cerevisiae deletion strains, locus YML120C, strain ndi1, stronger effect = lower value 0.998 | S. cerevisiae deletion strains, locus YML124C, strain tub3, stronger effect = lower value 0.992 | S. cerevisiae deletion strains, locus YMR058W, strain fet3, stronger effect = lower value 0.999 | S. cerevisiae deletion strains, locus YMR078C, strain ctf18, stronger effect = lower value 1.01 | S. cerevisiae deletion strains, locus YMR125W, strain sto1, stronger effect = lower value 0.973 | S. cerevisiae deletion strains, locus YMR129W, stronger effect = lower value 0.986 | S. cerevisiae deletion strains, locus YMR205C, strain PFK2, stronger effect = lower value 1.01 | S. cerevisiae deletion strains, locus YMR223W, strain ubp8, stronger effect = lower value 1.03 | S. cerevisiae deletion strains, locus YMR231W, strain pep5, stronger effect = lower value 0.984 | S. cerevisiae deletion strains, locus YMR263W, strain SAP30, stronger effect = lower value 1 | S. cerevisiae deletion strains, locus YMR307W, strain GAS1, stronger effect = lower value 1.03 | S. cerevisiae deletion strains, locus YNL067W, strain RPL9B, stronger effect = lower value 1 | S. cerevisiae deletion strains, locus YNL071W, strain lat1, stronger effect = lower value 0.99 | S. cerevisiae deletion strains, locus YNL128W, strain TEP1, stronger effect = lower value 1 | S. cerevisiae deletion strains, locus YNL153C, strain GIM3, stronger effect = lower value 0.998 | S. cerevisiae deletion strains, locus YNL183C, strain NPR1, stronger effect = lower value 0.84 | S. cerevisiae deletion strains, locus YNL209W, strain ssb2, stronger effect = lower value 0.981 | S. cerevisiae deletion strains, locus YNL233W, strain BNI4, stronger effect = lower value 1.01 | S. cerevisiae deletion strains, locus YNL248C, strain rpa49, stronger effect = lower value 0.992 | S. cerevisiae deletion strains, locus YNL250W, strain rad50, stronger effect = lower value 0.97 | S. cerevisiae deletion strains, locus YNL271C, strain bni1, stronger effect = lower value 0.945 | S. cerevisiae deletion strains, locus YNL298W, strain CLA4, stronger effect = lower value 0.977 | S. cerevisiae deletion strains, locus YNL307C, strain MCK1, stronger effect = lower value 1.02 | S. cerevisiae deletion strains, locus YNL322C, strain KRE1 (second series), stronger effect = lower value 0.972 | S. cerevisiae deletion strains, locus YNL322C, strain KRE1, stronger effect = lower value 0.99 | S. cerevisiae deletion strains, locus YNR049C, strain mso1, stronger effect = lower value 0.98 | S. cerevisiae deletion strains, locus YNR052C, strain pop2, stronger effect = lower value 1.02 | S. cerevisiae deletion strains, locus YOL006C, strain TOP1, stronger effect = lower value 1.04 | S. cerevisiae deletion strains, locus YOL012C, strain htz1 0.943 | S. cerevisiae deletion strains, locus YOL147C, strain pex11, stronger effect = lower value 1 | S. cerevisiae deletion strains, locus YOR001W, strain rrp6, stronger effect = lower value 0.999 | S. cerevisiae deletion strains, locus YOR061W, strain CKA2, stronger effect = lower value 1.01 | S. cerevisiae deletion strains, locus YOR069W, strain VPS5, stronger effect = lower value 0.993 | S. cerevisiae deletion strains, locus YOR070C, strain gyp1, stronger effect = lower value 0.994 | S. cerevisiae deletion strains, locus YOR080W, strain dia2, stronger effect = lower value 1 | S. cerevisiae deletion strains, locus YOR083W, strain WHI5, stronger effect = lower value 1.01 | S. cerevisiae deletion strains, locus YOR106W, strain vam3, stronger effect = lower value 1.01 | S. cerevisiae deletion strains, locus YOR136W, strain idh2, stronger effect = lower value 1.03 | S. cerevisiae deletion strains, locus YOR144C, strain elg1, stronger effect = lower value 1 | S. cerevisiae deletion strains, locus YOR184W, strain ser1, stronger effect = lower value 1.04 | S. cerevisiae deletion strains, locus YOR231W, strain MKK1, stronger effect = lower value 0.885 | S. cerevisiae deletion strains, locus YOR265W, strain rbl2, stronger effect = lower value 0.997 | S. cerevisiae deletion strains, locus YOR270C, strain vph1, stronger effect = lower value 1.02 | S. cerevisiae deletion strains, locus YOR290C, strain snf2, stronger effect = lower value 1.01 | S. cerevisiae deletion strains, locus YOR316C, strain cot1, stronger effect = lower value 1 | S. cerevisiae deletion strains, locus YPL051W, strain arl3, stronger effect = lower value 0.986 | S. cerevisiae deletion strains, locus YPL055C, strain LGE1, stronger effect = lower value 1.01 | S. cerevisiae deletion strains, locus YPL078C, strain atp4, stronger effect = lower value 0.992 | S. cerevisiae deletion strains, locus YPL106C, strain sse1, stronger effect = lower value 0.982 | S. cerevisiae deletion strains, locus YPL240C, strain hsp82, stronger effect = lower value 1 | S. cerevisiae deletion strains, locus YPL241C, strain CIN2, stronger effect = lower value 0.997 | S. cerevisiae deletion strains, locus YPR119W, strain clb2, stronger effect = lower value 0.987 | S. cerevisiae deletion strains, locus YPR141C, strain kar3, stronger effect = lower value 0.968 | S. cerevisiae deletion strains, locus YPR163C, strain tif3, stronger effect = lower value 1.01 | S. cerevisiae deletion strains, locus YPR167C, strain met16, stronger effect = lower value 1 | S. cerevisiae deletion strains, strain wtn01, stronger effect = lower value 1.01 | S. cerevisiae strains, strain wild type, stronger effect = lower value 1
active: S. cerevisiae deletion strains, locus YLR113W, strain HOG1, stronger effect = lower value 0.83 | S. cerevisiae deletion strains, locus YPL256C, strain CLN2, stronger effect = lower value 0.824
